Experimental data taken from PubChem BioAssay AID1159580 (chemical genetic matrix, 2015).
Hit rate of the full screen: of about 5,500 compounds, about 2,000 (36%) were called active. Inconclusive results (about 18%) are left out. Rule as the data show it: active = normalized growth mostly below about 0.91 (no sharp cut-off); inconclusive = no clear call, values can overlap the other calls; inactive = mostly above about 0.92. This is one part of the list.

Assay: chemical genetic growth profiling, strain panel (AID 1159580);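 also: tested at 20 µM; growth read once vehicle control cultures reached saturation at 30 °C; 1 = growth at the plate median or of vehicle wells; lower values mean less growth of the strain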
Conditions: S. cerevisiae deletion strains, growth OD

Measured: normalized growth

O=C(Nc1ccc(OC(F)(F)F)cc1)Nc1cccc(C(=O)O)c1
inactive: locus YAL013W, strain DEP1, stronger effect = lower value 1.01 | locus YBR229C, strain ROT2, stronger effect = lower value 0.999 | locus YCL061C, strain MRC1, stronger effect = lower value 1.01 | locus YDL101C, strain DUN1, stronger effect = lower value 1.01 | locus YDL134C, strain PPH21, stronger effect = lower value 1.04 | locus YDR150W, strain NUM1, stronger effect = lower value 0.947 | locus YEL061C, strain CIN8, stronger effect = lower value 1.02 | locus YGR078C, strain PAC10, stronger effect = lower value 1 | locus YHR030C, strain SLT2, stronger effect = lower value 1.02 | locus YHR087W, strain rtc3, stronger effect = lower value 1.02 | locus YJL187C, strain SWE1, stronger effect = lower value 1.01 | locus YJR043C, strain POL32, stronger effect = lower value 0.974 | locus YJR075W, strain HOC1, stronger effect = lower value 1.01 | locus YLR039C, strain RIC1, stronger effect = lower value 0.995 | locus YLR058C, strain SHM2 (second series), stronger effect = lower value 1.01 | locus YLR085C, strain ARP6, stronger effect = lower value 1.07 | locus YLR262C, strain YPT6, stronger effect = lower value 0.981 | locus YML094W, strain GIM5, stronger effect = lower value 1.02 | locus YMR219W, strain ESC1, stronger effect = lower value 1 | locus YMR263W, strain SAP30, stronger effect = lower value 1.02 | locus YMR307W, strain GAS1, stronger effect = lower value 1.08 | locus YNL153C, strain GIM3, stronger effect = lower value 0.988 | locus YNL298W, strain CLA4 (second series), stronger effect = lower value 1 | locus YNL322C, strain KRE1, stronger effect = lower value 0.999 | locus YNR030W, strain Alg12, stronger effect = lower value 1.04 | locus YPL055C, strain LGE1, stronger effect = lower value 0.999 | locus YPL241C, strain CIN2, stronger effect = lower value 1.03 | locus YPR135W, strain CTF4, stronger effect = lower value 0.996
